This note sets out measurements from PubChem BioAssay (Tox21).

Assay [1] in a line: Nuclear factor erythroid 2-related factor 2/antioxidant responsive element (Nrf2/ARE) small molecule agonists: qHTS cell viability counter screen in human keratinocytes (AID 1919968; active = well fitted curve in the direction sought with a large enough effect in the repeat runs; an effect the other way counts as inactive or inconclusive; also: nearly all actives have a fitted effect of over 55% in size; also: potency is read from the fitted curve at half-maximal effect). The method in brief:
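Cytotoxicity was multiplexed with the Nrf2/ARE luciferase assay in the same wells. Stably transfected HaCaT keratinocytes were treated with test compounds for 23 h at 37 C. Cell viability was then measured by CellTiter-Fluor fluorescence.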
For orientation: In qHTS, concentration-response curves come from the screen itself.

Assay [2] is described as follows: Nuclear factor erythroid 2-related factor 2/antioxidant responsive element (Nrf2/ARE) small molecule agonists: luciferase reporter gene qHTS assay in human keratinocytes (AID 1919969). Also: nearly all actives have a fitted effect of over 35% in size. On the technique in general: Reporter assays use an easily measured gene product as a stand-in for the process of interest.
The target in assay [3] is KiSS-1 receptor (Homo sapiens) (UniProt Q969F8). The experiment in a line: Human kisspeptin (KISS1R) small molecule agonists, calcium flux assay in KISS1R-HEK293 cells (AID 1920064; active = well fitted curve in the direction sought with a large enough effect in the repeat runs; an effect the other way counts as inactive or inconclusive). Summed up:
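Agonist activity is monitored as intracellular calcium rise in engineered HEK293 cells carrying human KISS1R. Cells are dye-loaded for 1 h at 37 C before compound addition, and fluorescence is recorded for 3 min.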

Assay [4] is described as follows: G protein-coupled receptor (GPCR) small molecule agonists, calcium flux assay: HEK293 wild type cell line counter screen (AID 1920065). Summed up: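 Seed cells, incubate 18 h (37 C, 5% CO2); add calcium dye, 1 h at 37 C; pin-transfer compounds, ATP control or DMSO; read fluorescence 480/540 nm each second for 3 min.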
(A change in cytosolic calcium serves as a functional read-out for many receptors and channels.)

Assay [5] is described as follows: p53 small molecule agonists, cell-based qHTS assay with human liver microsomes (AID 1963577). Summed up:
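p53RE-bla cells, 4,000/well, compound added after 5 h, with human liver microsomes 0.5 mg/mL and NADPH 0.5 mg/mL final; 16 h at 37 C, then LiveBLAzer 2 h RT, fluorescence.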

Assay [6] can be described thus: p53 small molecule agonists, cell-based qHTS assay with rat liver microsomes (AID 1963578). The method in brief:
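p53RE-bla cells, 4,000/well, pre-incubated 5 h, then given compounds plus rat liver microsomes (0.5 mg/mL final) and NADPH (0.5 mg/mL final). Incubation 16 h at 37 C; beta-lactamase reporter read by LiveBLAzer fluorescence after 2 h at room temperature.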

Assay [7] in a line: p53 small molecule agonists, cell-based qHTS assay with human liver microsomes: qHTS cell viability counter screen (AID 1963579). Also: nearly all actives have a fitted effect of over 45% in size. The method in brief: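 p53RE-bla cells, 4,000/well, dosed 5 hours after plating, with human liver microsomes (0.5 mg/mL final) plus NADPH (0.5 mg/mL final), 16 hours at 37 C. Viability read as CellTiter-Glo luminescence after 30 min at room temperature.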

A short description of assay [8]: p53 small molecule agonists, cell-based qHTS assay: qHTS cell viability counter screen (AID 1963581). Also: nearly all actives have a fitted effect of over 45% in size. Summed up:
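Viability was counter-screened in parallel with the p53 agonist reporter by measuring intracellular ATP luminescence in the same HCT-116 p53RE-bla wells after 16 h compound treatment at 37 C.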

Assay [9] in a line: p53 small molecule agonists, cell-based qHTS assay (AID 1963582; active = well fitted activation curve with a large enough effect in the signal ratio in the repeat runs, not every such curve was filed as active; the % refers to the signal ratio). The method in brief:
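Cells carrying a p53-responsive bla reporter are treated with test compounds for 16 h at 37 C; beta-lactamase activity is then detected with LiveBLAzer B/G FRET substrate after 2 h at room temperature.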

The nature of assay [10]: cAMP Responsive Elements (CRE) small molecule agonists, cell-based qHTS assay (AID 1963590). Summed up:
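Cells carrying a CRE-driven beta-lactamase reporter (HEK 293T) are seeded, incubated overnight (18 h), and treated with test compounds for 3 h at 37 C; reporter activity is then detected with a FRET substrate after 2 h at room temperature.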

A short description of assay [11]: cAMP Responsive Elements (CRE) small molecule antagonists, cell-based qHTS assay (AID 1963591; active = well fitted inhibition curve with a large enough effect in the signal ratio in the repeat runs, not every such curve was filed as active; the % refers to the signal ratio; also: potency is read from the fitted curve at half-maximal effect). The method in brief:
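Cells (CRE-bla HEK 293T, DMEM with 10% dialyzed FBS and 25 mM HEPES) are seeded and incubated 18 h. Compounds are added with NKH477 agonist at 0.25 uM final for 3 h, then FRET substrate for 2 h.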

Assay [12] deals with Beta-2 adrenergic receptor (Homo sapiens) (UniProt P07550). The experiment in a line: Adrenergic beta2 receptor (ADRB2) small molecule antagonists, cell-based qHTS assay (AID 1963592). Also: series mostly up to about 92 µM; nearly all actives have a fitted effect of over 50% in size. The method in brief: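 Assay format: CHO-ADRB2 cells, 18-20hr seeding at 37C/5% CO2, then compound plus 1nM isoproterenol agonist mix for 0.5hr RT. Homogeneous time-resolved fluorescence cAMP detection after 1hr, expressed as 665/615 nm ratio.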

In assay [13] the target is D(2) dopamine receptor (Homo sapiens) (UniProt P14416). Put plainly: Dopamine D2 receptor (DRD2) small molecule agonists, cell-based qHTS assay (AID 1963594). Also: nearly all actives have a fitted effect of over 35% in size. Summed up:
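HEK293 cells stably expressing DRD2 were cultured 24 h at 37 C, then given Ro20-1724 (0.1 mM final) and compounds for 10 min at room temperature. NKH477 (200nM) was then added for 30 min. cAMP was read by HTRF.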

Assay [14] has the same target. The experiment in a line: Dopamine D2 receptor (DRD2) small molecule antagonists, cell-based qHTS assay (AID 1963595; active = well fitted inhibition curve with a large enough effect in the signal ratio in the repeat runs, with a control signal flat; the % refers to the signal ratio). Summed up:
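Readout: HTRF cAMP, cAMP-d2 competing with cellular cAMP for anti-cAMP cryptate, read after 1 h. Cells: DRD2-HEK293. Conditions: 0.1 mM Ro20-1724, 12 nM quinpirole, 200 nM NKH477, 30 min RT.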

Assay [15] can be described thus: p53 small molecule agonists, cell-based qHTS assay with rat liver microsomes: qHTS cell viability counter screen (AID 1963580). Also: nearly all actives have a fitted effect of over 45% in size. The method in brief: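 Counter screen for cytotoxicity under metabolic activation: rat liver microsomes and NADPH, 0.5 mg/mL final each, added with compounds to p53RE-bla HCT-116 cells; 16 h at 37 C, then ATP luminescence read.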
For assay [16], the target named is 5-hydroxytryptamine receptor 2A (Homo sapiens) (UniProt P28223). The experiment in a line: 5-hydroxytryptamine receptor 2A (HTR2A) small molecule antagonists, cell-based qHTS assay (AID 1963586). Also: nearly all actives have a fitted effect of over 45% in size. The method in brief:
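CHO cells stably expressing human HTR2A were plated for 18 h at 37 C, then loaded with calcium dye for 1 h. Compounds were preincubated 5 min at room temperature before DOI (4 nM solution) was added. Kinetic fluorescence was read for 3 min.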

For assay [17] the target is unchanged. The experiment in a line: 5-hydroxytryptamine receptor 2A (HTR2A) small molecule agonists, cell-based qHTS assay (AID 1963587). Also: nearly all actives have a fitted effect of over 30% in size. Summed up: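 HTR2A-CHO cells, plated 18 h at 37 C/5% CO2, dye-loaded 1 h at 37 C; compounds in DMSO added by pin tool (agonist mode). Intracellular calcium flux read as kinetic fluorescence on FDSS over 2 min at 1 s intervals.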
In assay [18] the target is Muscarinic acetylcholine receptor M1 (Homo sapiens) (UniProt P11229). Put plainly: Cholinergic receptor muscarinic 1 (CHRM1) small molecule agonists, cell-based qHTS assay (AID 1963589). Also: nearly all actives have a fitted effect of over 35% in size. Summed up:
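Cells were plated and incubated 18 h at 37 C/5% CO2, loaded with calcium dye for 1 h at 37 C, then treated with compounds in DMSO. Fluorescence was recorded kinetically at 1 sec intervals.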

The target is the same in assay [19]. The experiment in a line: Cholinergic receptor muscarinic 1 (CHRM1) small molecule antagonists, cell-based qHTS assay (AID 1963588). Also: nearly all actives have a fitted effect of over 40% in size. The method in brief:
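Compounds were tested at 15 concentrations in three independent runs. Dye-loaded CHRM1-CHO cells were exposed 5 min at room temperature before stimulation by acetylcholine added at 50nM. Intracellular calcium was read kinetically on FDSS for 3 min.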

A number with no mark means an inactive call. Records with an inconclusive call do not appear. The source made the active and inactive calls. Unless noted, calls follow the shape of the full dose curve.

Chain of D(2) dopamine receptor (Homo sapiens) (P14416 whole entry, looked up): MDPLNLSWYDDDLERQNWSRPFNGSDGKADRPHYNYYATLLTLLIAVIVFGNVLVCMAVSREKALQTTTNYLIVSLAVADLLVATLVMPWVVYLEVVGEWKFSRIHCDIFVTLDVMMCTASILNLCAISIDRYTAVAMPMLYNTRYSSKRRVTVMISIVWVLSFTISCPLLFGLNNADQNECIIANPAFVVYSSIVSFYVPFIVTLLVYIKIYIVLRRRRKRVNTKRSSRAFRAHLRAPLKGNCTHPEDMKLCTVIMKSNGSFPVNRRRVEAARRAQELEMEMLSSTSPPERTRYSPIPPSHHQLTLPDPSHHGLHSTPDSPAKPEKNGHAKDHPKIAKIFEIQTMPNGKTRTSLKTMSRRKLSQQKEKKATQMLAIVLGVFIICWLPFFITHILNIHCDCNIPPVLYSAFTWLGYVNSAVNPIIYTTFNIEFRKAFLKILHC
Chain of 5-hydroxytryptamine receptor 2A (Homo sapiens) (P28223 whole entry, looked up): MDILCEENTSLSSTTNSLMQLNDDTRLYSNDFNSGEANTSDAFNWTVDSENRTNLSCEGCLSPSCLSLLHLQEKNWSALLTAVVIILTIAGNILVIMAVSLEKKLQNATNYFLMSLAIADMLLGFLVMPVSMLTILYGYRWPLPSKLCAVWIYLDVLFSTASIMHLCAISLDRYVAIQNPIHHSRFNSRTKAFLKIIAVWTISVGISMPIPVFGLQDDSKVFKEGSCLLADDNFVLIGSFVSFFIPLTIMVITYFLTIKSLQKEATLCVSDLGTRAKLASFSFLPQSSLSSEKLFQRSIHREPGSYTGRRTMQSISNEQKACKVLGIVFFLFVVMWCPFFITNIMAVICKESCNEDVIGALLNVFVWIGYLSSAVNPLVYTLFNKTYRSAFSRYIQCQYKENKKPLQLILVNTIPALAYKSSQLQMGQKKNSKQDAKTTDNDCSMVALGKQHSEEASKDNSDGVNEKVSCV
Chain of Beta-2 adrenergic receptor (Homo sapiens) (P07550 whole entry, looked up): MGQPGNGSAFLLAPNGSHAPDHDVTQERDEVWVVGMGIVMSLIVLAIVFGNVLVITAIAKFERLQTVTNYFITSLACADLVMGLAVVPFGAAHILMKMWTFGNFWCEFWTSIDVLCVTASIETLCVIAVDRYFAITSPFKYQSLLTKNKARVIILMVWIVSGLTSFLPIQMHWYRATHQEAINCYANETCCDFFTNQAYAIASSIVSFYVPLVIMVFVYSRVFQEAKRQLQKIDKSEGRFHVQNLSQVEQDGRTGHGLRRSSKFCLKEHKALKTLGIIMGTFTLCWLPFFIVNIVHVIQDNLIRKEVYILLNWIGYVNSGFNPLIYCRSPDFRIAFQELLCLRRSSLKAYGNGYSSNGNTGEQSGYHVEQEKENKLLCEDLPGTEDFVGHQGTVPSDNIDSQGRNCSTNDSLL
Chain of KiSS-1 receptor (Homo sapiens) (Q969F8 whole entry, looked up): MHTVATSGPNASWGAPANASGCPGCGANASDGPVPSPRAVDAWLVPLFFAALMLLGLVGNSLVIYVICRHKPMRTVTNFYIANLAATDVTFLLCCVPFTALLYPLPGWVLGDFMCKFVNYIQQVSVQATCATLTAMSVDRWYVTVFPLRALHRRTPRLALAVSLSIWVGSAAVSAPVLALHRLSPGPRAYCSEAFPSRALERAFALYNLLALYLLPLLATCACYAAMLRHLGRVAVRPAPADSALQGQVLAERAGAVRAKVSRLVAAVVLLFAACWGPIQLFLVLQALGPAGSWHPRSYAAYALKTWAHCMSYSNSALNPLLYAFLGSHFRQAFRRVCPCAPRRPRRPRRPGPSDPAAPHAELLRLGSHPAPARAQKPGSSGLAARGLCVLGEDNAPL
Chain of Muscarinic acetylcholine receptor M1 (Homo sapiens) (P11229 whole entry, looked up): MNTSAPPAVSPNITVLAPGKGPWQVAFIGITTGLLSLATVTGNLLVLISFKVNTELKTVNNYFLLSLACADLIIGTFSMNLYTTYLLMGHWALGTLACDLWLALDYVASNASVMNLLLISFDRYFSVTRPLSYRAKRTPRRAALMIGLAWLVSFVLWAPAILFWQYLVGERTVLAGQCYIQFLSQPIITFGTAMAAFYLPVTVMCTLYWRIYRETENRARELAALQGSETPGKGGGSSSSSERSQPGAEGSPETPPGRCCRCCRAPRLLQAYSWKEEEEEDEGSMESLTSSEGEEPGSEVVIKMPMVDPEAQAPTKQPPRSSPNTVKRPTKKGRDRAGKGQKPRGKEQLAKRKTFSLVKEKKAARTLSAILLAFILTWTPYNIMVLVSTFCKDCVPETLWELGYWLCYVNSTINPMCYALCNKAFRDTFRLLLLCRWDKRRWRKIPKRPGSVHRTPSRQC

As for `CC1=NS(=O)(=O)c2cc(Cl)ccc2N1`, the Potency result in [1], in assay [2], in [5], in assay [6], in assay [7] and in assay [8] was “inactive” each time. The Potency result in assay [9], in assay [10], in assay [11], in assay [12], in [13] and in assay [14] was “inactive” throughout. Further, the result in [3] and in assay [4] was inactive.

For `O=C(O)c1ccccc1Cl`, the Potency result in [1], in assay [2], in assay [5], in assay [6], in assay [15] and in assay [8] was “inactive” in each case. The Potency result in assay [9], in assay [16], in assay [17], in assay [18], in assay [10] and in assay [12] was “inactive” each time. In addition, the Potency entry in assay [13] was “inactive”. The outcome in assay [3] and in [4] was inactive.

For `CN1C(=O)N(c2ccccc2Br)Cc2cnc(Nc3ccc4c(c3)OCC(CO)O4)nc21` (stereo not given), the values for the Potency in assay [1] and in assay [11] were 54.5 µM (active) and 57 µM (active), respectively. Moreover, the Potency entry in assay [2], in [5], in [6], in [8], in assay [16] and in [17] was “inactive” each time. Besides, the Potency entry in assay [19], in assay [18] and in [13] was “inactive” in each case. For the same compound, the outcome in [3] and in assay [4] was inactive.

With `N[C@H]1C(O)O[C@H](CO)[C@H](O)[C@@H]1O` (stereo not given in full), the Potency result in assay [1], in [2], in assay [5], in [6], in assay [15] and in assay [8] was “inactive” each time. Besides, the Potency result in assay [9], in [16], in assay [17], in [19], in assay [18] and in assay [10] was “inactive” in each case. Moreover, the Potency entry in assay [12], in assay [13] and in assay [14] was “inactive” throughout. Also, the result in assay [3] and in [4] was inactive.

As to `CC(C)Cc1nccs1`, the Potency result in [1], in assay [2], in assay [5], in assay [6], in assay [7] and in assay [15] was “inactive” in each case. Moreover, the Potency result in [16], in [17], in [18], in assay [11], in assay [12] and in [13] was “inactive” throughout. In [14], the Potency result is “inactive”. Moreover, the result in assay [3] and in [4] was inactive.

Take `Cc1c(Cn2ccnc2)c2ccccc2n1CCC(=O)O`: the Potency entry in [1], in [2], in [5], in assay [6], in assay [15] and in assay [8] was “inactive” each time. In addition, the Potency result in [9], in [16], in assay [17], in assay [19], in assay [18] and in assay [10] was “inactive” throughout. Besides, the Potency result in assay [11], in assay [13] and in [14] was “inactive” in each case. Moreover, the outcome in assay [3] and in assay [4] was inactive.

Turning to `c1ccc2c(CC3=NCCN3)cccc2c1`, the Potency entry in assay [1], in [2], in assay [5], in [6], in assay [7] and in assay [8] was “inactive” each time. Moreover, the Potency result in assay [9], in [17], in [19], in assay [18], in assay [10] and in assay [11] was “inactive” throughout. Moreover, the Potency entry in assay [12], in assay [13] and in assay [14] was “inactive” throughout. Moreover, the outcome in [3] and in [4] was inactive.

As for `CC(C=O)Cc1ccc(C(C)C)cc1` (stereo not given), the Potency result in assay [1], in assay [2], in assay [5], in assay [6], in [7] and in assay [15] was “inactive” each time. For the same compound, the Potency result in assay [9], in assay [17], in assay [19], in assay [18], in assay [10] and in assay [11] was “inactive” in each case. Besides, the Potency result in assay [12], in assay [13] and in assay [14] was “inactive” each time. In addition, the outcome in assay [3] and in assay [4] was inactive.
